Common to all, as to assay: DAPPL (digital affinity profiling via proximity ligation, sequencing); 10 mM Tris-HCl pH 7.5, 50 mM NaCl, 1 mM DTT, 4% glycerol, room temperature, 30 min; GST-TFs on glutathione beads, 16-mer random dsDNA library, 0.1% formaldehyde crosslink after washing; high values mean tight binding
One experiment has as its target T1, FEV (Homo sapiens, UniProt Q99581 1-238).
T1 sequence: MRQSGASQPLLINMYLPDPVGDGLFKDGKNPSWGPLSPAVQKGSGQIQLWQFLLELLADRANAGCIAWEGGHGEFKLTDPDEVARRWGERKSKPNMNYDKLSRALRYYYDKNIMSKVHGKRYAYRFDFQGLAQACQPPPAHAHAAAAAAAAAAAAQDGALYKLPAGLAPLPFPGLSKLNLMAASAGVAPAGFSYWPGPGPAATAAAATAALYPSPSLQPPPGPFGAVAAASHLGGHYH
Conditions: protein: recombinant; tags: N-terminal GST; dsDNA, one strand shown. Put shortly:
(§1)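 Beads coated with glutathione captured GST-fused human transcription factors that had been expressed in yeast, and the factors were then given DNA barcodes and pooled with a tag-only sample. The pools were incubated with 200 nmole of a random double-stranded 16-mer DNA library in Tris/NaCl/DTT/glycerol buffer for 30 min at room temperature, washed, crosslinked with 0.1% formaldehyde and proximity-ligated with BsaI/T4 ligase at 37 °C for 1 h. PCR amplification and Illumina NextSeq500 sequencing came last. Binding signal is each hexamer's read frequency for a factor divided by its frequency for the tag-only sample.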

A further experiment has as its target ETV5 (Homo sapiens, UniProt P41161 1-510). Conditions: protein: recombinant; tags: N-terminal GST; dsDNA, one strand shown. An outline of the steps:
as §1

Another experiment deals with HSF1 (Homo sapiens, UniProt Q00613 1-529). Conditions: protein: recombinant; tags: N-terminal GST; chain copies: 3; dsDNA, one strand shown. An outline of the steps:
as §1

The next experiment has as its target T2, SPIC (Homo sapiens, UniProt Q8N5J4 1-248).
T2 sequence: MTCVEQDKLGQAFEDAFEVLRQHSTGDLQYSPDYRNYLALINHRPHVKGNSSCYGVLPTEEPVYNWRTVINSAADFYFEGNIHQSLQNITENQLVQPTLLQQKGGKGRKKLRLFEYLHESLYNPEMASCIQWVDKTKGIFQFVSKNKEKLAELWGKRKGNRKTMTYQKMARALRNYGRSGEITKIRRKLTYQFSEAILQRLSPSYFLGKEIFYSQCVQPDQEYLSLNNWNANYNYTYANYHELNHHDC
Conditions: protein: recombinant; tags: N-terminal GST; dsDNA, one strand shown. An outline of the steps: as §1

The next experiment has as its target ELF4 (Homo sapiens, UniProt Q99607 1-663). Conditions: protein: recombinant; tags: N-terminal GST; dsDNA, one strand shown. An outline of the steps: as §1
The target of another experiment is T3, ELK4 (Homo sapiens, UniProt P28324-2 1-405).
T3 sequence: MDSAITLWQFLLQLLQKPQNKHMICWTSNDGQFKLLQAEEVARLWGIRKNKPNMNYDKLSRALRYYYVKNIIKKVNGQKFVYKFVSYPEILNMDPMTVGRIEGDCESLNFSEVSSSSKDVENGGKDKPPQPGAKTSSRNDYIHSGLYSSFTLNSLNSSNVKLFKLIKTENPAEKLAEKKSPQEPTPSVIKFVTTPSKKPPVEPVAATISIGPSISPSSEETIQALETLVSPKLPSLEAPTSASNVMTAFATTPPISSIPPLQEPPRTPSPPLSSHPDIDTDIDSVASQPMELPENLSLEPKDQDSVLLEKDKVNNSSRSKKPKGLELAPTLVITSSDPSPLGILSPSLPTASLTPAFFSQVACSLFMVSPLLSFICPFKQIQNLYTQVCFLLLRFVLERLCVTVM
Conditions: protein: recombinant; tags: N-terminal GST; dsDNA, one strand shown. An outline of the steps:
as §1

Another experiment concerns the target T4, ETV2 (Homo sapiens, UniProt O00321 1-342).
T4 sequence: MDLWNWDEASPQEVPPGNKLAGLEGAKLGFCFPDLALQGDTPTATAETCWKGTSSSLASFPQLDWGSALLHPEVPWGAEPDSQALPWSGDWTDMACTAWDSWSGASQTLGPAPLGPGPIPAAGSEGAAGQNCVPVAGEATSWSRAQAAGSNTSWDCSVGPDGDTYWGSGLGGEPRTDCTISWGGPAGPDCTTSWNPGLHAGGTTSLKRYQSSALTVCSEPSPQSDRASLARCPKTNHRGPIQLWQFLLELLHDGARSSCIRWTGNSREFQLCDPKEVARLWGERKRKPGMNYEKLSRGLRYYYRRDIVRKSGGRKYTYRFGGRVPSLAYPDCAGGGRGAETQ
Conditions: protein: recombinant; tags: N-terminal GST; dsDNA, one strand shown. Put shortly:
as §1

Another experiment deals with T5, ELF3 (Homo sapiens, UniProt P78545 1-371).
T5 sequence: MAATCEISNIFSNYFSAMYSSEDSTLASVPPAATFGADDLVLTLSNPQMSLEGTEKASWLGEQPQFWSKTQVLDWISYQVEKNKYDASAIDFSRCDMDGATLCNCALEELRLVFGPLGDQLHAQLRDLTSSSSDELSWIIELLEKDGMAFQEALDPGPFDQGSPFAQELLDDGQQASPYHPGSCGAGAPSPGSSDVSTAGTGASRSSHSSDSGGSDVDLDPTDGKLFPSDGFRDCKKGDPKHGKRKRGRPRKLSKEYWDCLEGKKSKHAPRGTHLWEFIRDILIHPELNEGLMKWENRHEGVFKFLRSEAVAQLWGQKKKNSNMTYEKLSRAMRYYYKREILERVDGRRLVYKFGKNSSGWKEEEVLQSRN
Conditions: protein: recombinant; tags: N-terminal GST; dsDNA, one strand shown. An outline of the steps:
as §1

In the next experiment the target is CRX (Homo sapiens, UniProt O43186 1-299). Conditions: protein: recombinant; tags: N-terminal GST; dsDNA, one strand shown. Put shortly:
as §1

The target of the next experiment is ETV1 (Homo sapiens, UniProt P50549 1-477). Conditions: protein: recombinant; tags: N-terminal GST; dsDNA, one strand shown. An outline of the steps:
as §1

The target of another experiment is T6, ERF (Homo sapiens, UniProt P50548 1-548).
T6 sequence: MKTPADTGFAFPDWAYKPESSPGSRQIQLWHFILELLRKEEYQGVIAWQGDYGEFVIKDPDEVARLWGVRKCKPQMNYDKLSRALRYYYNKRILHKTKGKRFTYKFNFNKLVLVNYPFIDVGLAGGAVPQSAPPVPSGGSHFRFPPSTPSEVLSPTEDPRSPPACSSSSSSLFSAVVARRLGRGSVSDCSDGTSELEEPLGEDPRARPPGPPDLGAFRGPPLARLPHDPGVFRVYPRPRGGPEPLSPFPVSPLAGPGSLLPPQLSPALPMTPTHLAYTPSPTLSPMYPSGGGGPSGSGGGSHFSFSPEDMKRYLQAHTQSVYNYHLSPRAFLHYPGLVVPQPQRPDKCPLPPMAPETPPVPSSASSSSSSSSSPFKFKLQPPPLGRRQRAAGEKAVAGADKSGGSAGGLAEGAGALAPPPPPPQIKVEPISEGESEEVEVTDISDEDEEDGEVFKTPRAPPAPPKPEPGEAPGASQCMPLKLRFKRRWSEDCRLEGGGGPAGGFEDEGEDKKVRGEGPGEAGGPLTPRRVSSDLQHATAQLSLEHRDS
Conditions: protein: recombinant; tags: N-terminal GST; dsDNA, one strand shown. An outline of the steps: as §1

The next experiment has as its target T7, ETV3L (Homo sapiens, UniProt Q6ZN32 1-361).
T7 sequence: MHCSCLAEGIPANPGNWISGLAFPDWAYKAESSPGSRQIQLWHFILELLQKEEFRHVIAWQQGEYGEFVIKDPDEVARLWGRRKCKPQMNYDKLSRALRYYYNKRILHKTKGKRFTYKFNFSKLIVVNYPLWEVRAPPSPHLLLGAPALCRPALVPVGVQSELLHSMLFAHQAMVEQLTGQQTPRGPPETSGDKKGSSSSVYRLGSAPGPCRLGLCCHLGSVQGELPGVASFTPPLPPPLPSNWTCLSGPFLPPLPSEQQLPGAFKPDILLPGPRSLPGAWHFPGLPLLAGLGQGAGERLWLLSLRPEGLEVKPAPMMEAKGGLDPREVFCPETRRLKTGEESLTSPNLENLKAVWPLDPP
Conditions: protein: recombinant; tags: N-terminal GST; dsDNA, one strand shown. Put shortly:
as §1

The target in the next experiment is T8, ETS2 (Homo sapiens, UniProt P15036 1-469).
T8 sequence: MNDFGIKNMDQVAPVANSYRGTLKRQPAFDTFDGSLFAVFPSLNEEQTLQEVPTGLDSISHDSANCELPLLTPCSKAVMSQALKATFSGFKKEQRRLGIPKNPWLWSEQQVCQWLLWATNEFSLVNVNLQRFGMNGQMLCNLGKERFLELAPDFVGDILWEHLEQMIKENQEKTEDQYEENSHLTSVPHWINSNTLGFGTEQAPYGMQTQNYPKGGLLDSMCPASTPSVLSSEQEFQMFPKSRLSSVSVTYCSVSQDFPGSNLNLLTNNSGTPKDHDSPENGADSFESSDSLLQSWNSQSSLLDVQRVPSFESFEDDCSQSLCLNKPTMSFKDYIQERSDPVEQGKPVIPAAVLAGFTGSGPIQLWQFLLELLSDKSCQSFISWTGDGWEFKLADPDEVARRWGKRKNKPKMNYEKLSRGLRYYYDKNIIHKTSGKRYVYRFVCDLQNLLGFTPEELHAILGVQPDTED
Conditions: protein: recombinant; tags: N-terminal GST; dsDNA, one strand shown. Put shortly:
as §1

The next experiment deals with T9, SPDEF (Homo sapiens, UniProt O95238 1-335).
T9 sequence: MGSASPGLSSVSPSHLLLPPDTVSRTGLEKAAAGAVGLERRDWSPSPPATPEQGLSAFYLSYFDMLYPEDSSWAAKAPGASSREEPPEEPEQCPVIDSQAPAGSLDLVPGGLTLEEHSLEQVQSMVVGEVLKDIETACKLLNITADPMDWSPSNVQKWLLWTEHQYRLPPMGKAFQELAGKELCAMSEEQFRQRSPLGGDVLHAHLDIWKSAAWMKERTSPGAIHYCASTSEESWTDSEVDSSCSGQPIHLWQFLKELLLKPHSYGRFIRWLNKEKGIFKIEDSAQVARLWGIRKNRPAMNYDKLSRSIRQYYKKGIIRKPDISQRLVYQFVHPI
Conditions: protein: recombinant; tags: N-terminal GST; dsDNA, one strand shown. Put shortly: as §1

A further experiment deals with T10, ETV7 (Homo sapiens, UniProt Q9Y603 1-341).
T10 sequence: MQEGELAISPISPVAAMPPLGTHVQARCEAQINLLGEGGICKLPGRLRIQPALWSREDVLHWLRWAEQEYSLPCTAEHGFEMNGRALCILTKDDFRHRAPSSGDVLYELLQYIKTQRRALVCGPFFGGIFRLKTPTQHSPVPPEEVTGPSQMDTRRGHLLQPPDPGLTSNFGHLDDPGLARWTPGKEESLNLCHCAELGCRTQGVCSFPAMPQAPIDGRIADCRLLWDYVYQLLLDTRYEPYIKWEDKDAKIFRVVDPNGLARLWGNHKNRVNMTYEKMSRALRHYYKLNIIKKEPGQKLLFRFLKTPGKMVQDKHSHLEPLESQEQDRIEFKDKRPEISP
Conditions: protein: recombinant; tags: N-terminal GST; dsDNA, one strand shown. Put shortly:
as §1

The target of another experiment is T11, ELF5 (Homo sapiens, UniProt Q9UKW6-2 1-255).
T11 sequence: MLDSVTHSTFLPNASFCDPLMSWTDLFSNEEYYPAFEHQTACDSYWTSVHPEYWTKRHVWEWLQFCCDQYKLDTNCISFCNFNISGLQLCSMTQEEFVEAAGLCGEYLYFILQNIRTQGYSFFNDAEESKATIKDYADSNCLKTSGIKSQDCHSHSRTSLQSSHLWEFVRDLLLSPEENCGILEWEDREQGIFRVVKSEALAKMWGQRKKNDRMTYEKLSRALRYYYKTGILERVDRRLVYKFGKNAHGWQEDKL
Conditions: protein: recombinant; tags: N-terminal GST; dsDNA, one strand shown. An outline of the steps:
as §1

In the next experiment the target is T12, ETV3 (Homo sapiens, UniProt P41162-2 1-143).
T12 sequence: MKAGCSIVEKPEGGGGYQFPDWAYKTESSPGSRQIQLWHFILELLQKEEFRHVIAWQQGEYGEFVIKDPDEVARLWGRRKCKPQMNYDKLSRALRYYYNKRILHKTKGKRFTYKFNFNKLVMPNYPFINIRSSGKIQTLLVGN
Conditions: protein: recombinant; tags: N-terminal GST; dsDNA, one strand shown. An outline of the steps: as §1

The next experiment addresses ETV6 (Homo sapiens, UniProt P41212 1-452). Conditions: protein: recombinant; tags: N-terminal GST; dsDNA, one strand shown. Put shortly: as §1

HSF1, sequence (Q00613 whole entry): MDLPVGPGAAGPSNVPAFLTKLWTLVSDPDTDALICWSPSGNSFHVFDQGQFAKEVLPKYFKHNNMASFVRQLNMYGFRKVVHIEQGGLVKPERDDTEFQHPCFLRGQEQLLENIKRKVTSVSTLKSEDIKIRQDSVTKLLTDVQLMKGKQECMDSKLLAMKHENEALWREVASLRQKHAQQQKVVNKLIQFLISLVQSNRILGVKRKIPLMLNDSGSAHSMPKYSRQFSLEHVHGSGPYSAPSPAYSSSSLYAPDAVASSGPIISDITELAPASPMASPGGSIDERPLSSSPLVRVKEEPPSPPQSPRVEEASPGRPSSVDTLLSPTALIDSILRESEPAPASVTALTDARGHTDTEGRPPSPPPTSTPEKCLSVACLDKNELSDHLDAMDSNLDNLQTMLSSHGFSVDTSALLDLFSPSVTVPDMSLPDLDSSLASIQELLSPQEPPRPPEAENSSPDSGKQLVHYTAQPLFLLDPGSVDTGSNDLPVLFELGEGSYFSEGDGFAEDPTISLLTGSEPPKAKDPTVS
ETV5, sequence (P41161 whole entry): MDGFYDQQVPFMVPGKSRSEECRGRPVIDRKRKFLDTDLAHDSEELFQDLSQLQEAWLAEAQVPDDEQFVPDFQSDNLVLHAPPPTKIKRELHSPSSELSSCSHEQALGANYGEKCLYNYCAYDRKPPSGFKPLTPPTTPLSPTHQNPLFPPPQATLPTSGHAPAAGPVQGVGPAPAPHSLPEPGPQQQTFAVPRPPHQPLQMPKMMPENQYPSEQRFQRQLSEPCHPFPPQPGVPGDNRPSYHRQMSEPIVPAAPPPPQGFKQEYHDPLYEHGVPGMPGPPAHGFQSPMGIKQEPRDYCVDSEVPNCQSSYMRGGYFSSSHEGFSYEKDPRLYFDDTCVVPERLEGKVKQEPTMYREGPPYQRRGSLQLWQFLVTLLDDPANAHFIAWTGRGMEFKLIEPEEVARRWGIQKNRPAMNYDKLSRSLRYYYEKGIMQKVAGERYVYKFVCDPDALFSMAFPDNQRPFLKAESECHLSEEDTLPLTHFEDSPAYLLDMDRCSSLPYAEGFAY
CRX, sequence (O43186 whole entry): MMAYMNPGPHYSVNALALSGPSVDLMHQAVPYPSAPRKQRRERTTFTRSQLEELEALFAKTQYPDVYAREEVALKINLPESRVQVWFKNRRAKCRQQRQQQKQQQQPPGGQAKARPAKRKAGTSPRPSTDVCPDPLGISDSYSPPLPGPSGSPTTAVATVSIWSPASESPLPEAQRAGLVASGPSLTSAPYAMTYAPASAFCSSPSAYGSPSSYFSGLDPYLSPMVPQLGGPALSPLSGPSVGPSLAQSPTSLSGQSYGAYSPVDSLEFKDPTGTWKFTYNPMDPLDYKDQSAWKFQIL
ELF4, sequence (Q99607 whole entry): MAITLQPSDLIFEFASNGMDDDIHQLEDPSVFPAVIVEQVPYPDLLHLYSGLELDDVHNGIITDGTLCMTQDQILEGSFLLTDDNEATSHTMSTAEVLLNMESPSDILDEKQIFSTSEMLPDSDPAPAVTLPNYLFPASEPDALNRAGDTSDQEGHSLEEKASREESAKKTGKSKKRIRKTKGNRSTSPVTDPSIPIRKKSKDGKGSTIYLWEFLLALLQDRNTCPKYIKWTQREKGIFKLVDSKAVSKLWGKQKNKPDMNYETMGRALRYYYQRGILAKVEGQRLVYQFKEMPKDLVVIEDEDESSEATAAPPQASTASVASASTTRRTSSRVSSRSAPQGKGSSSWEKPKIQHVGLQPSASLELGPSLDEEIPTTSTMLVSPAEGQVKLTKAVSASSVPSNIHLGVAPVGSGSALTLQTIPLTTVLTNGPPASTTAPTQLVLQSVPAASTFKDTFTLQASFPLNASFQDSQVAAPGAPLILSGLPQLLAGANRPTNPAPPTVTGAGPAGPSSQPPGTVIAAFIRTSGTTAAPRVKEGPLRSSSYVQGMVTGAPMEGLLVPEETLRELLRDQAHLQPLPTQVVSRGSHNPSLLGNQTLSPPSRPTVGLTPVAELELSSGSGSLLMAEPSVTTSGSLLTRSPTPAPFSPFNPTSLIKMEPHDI
ETV1, sequence (P50549 whole entry): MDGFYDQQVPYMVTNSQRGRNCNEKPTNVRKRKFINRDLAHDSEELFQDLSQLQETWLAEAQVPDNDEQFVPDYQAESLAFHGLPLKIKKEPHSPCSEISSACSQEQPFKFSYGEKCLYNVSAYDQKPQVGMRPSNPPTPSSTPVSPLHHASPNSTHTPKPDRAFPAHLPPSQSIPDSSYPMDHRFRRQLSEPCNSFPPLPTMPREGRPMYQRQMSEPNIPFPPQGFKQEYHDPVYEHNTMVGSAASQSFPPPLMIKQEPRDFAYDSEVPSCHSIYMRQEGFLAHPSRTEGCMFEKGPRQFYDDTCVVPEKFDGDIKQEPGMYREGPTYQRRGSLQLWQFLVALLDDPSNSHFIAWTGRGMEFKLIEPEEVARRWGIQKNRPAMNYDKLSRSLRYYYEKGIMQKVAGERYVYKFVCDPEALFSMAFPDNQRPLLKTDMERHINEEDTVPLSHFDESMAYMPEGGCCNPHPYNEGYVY
ETV6, sequence (P41212 whole entry): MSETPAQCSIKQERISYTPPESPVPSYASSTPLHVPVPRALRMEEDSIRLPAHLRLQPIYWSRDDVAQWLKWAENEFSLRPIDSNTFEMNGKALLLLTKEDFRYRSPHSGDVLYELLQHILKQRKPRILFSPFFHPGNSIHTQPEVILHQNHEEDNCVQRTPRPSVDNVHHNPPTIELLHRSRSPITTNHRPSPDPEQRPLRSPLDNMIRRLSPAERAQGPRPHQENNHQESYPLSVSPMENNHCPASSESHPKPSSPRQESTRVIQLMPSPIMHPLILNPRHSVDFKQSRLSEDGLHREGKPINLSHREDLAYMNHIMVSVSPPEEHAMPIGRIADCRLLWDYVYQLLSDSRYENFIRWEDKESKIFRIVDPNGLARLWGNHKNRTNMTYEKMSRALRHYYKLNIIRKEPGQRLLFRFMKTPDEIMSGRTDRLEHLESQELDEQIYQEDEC

Regarding CCATTT, the binding signal with FEV was 1.5 fold enrichment (6-mer frequency, TF over GST control); with ETV5, 1.47 fold enrichment (6-mer frequency, TF over GST control); with HSF1 it was 1.01 fold enrichment (6-mer frequency, TF over GST control); with SPIC, 1.42 fold enrichment (6-mer frequency, TF over GST control); with ELF4, 1.32 fold enrichment (6-mer frequency, TF over GST control); in the experiment with ELK4 it was 1.41 fold enrichment (6-mer frequency, TF over GST control). The binding signal was 1.38 fold enrichment (6-mer frequency, TF over GST control) in the experiment with ETV2; 1.28 fold enrichment (6-mer frequency, TF over GST control) with ELF3; 1.01 fold enrichment (6-mer frequency, TF over GST control) with CRX; 1.36 fold enrichment (6-mer frequency, TF over GST control) in the experiment with ETV1; 1.32 fold enrichment (6-mer frequency, TF over GST control) in the experiment with ERF; 1.25 fold enrichment (6-mer frequency, TF over GST control) with ETV3L. In addition, the binding signal in the experiment with ETS2 is 1.41 fold enrichment (6-mer frequency, TF over GST control); with SPDEF, 1.21 fold enrichment (6-mer frequency, TF over GST control); in the experiment with ETV7, 1.24 fold enrichment (6-mer frequency, TF over GST control); with ELF5, 1.31 fold enrichment (6-mer frequency, TF over GST control); with ETV3 it was 1.34 fold enrichment (6-mer frequency, TF over GST control); with ETV6, 1.34 fold enrichment (6-mer frequency, TF over GST control).

Source of the values: publication PMC7862700, “An all-to-all approach to the identification of sequence-specific readers for epigenetic DNA modifications on cytosine”.
